Source: PubChem (The Scripps Research Institute Molecular Screening Center)
KLK7 zymogen act: proKLK7 (human) activation, primary screen; P49862; purified proKLK7, EDANS-DABCYL substrate fluorescence; 100% is mature enzyme control, 0% vehicle; activation, % at 7 µM; actives 0.9% (n = 370,000); AID 652039;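 active means activation above the mean of all tested compounds plus 3 SD, computed per campaign excluding outliers beyond control limits, cut at about 13% in these data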
Target sequence (P49862 whole entry, looked up): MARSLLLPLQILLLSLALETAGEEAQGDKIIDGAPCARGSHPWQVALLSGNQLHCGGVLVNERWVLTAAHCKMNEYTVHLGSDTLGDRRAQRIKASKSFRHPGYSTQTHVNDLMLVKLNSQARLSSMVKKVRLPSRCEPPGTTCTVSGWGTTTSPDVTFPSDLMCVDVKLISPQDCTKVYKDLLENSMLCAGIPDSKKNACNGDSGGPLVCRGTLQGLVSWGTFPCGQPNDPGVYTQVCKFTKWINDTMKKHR
ADAM10 inh: inhibitors of human ADAM10; inhibition, % at 7 µM; recombinant ADAM10, EDANS/DABCYL FRET peptide cleavage, 3 h; actives 0.62% (n = 370,000); AID 720582;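 active means inhibition above a per-campaign cutoff equal to the mean of compounds falling between control-based bounds plus 3 SD, cut at about 20% in these data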;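 further: 0% = DMSO wells while the 100% control is not disclosed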
PLC-gamma1 inh: PLC-gamma1 (human) inhibition, primary screen; inhibition, % at 12.2 µM; P19174; purified PLC-gamma1, fluorogenic substrate, fluorescence; actives 0.84% (n = 370,000); in the data active means inhibition above about 9.5%
HGIII-sPLA2 inh: Blocks human group III sPLA2 activity; Q9NZ20; QFRET BODIPY PC-A2 liposome hydrolysis, fluorescence; inhibition, % at 12.2 µM; actives 0.56% (n = 370,000); AID 743126;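 active means inhibition above mean plus 3 SD of compounds lying within the high and low control bounds, cut at about 19% in these data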;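 further: 0% = median of test compound wells and 100% = no enzyme DMSO wells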
ADAM17 inh: inhibits human ADAM17; P78536; recombinant ADAM17, EDANS/DABCYL FRET peptide cleavage; inhibition, % at 6.95 µM; actives 0.83% (n = 370,000); AID 720648;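 active means inhibition above the mean of compounds lying between control limits plus 3 SD, set per campaign, cut at about 8.5% in these data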;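 further: 0% = DMSO-only wells as the low control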
PLC-beta3 inh: blocks human PLC-beta3 enzyme activity; Purified PLC-beta3, fluorogenic substrate, fluorescence; inhibition, % at 12.2 µM; actives 0.18% (n = 370,000); AID 720704; in the data active means inhibition above about 11%;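 further: 0% = median of compound wells on plate and 100% = full blocker control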
KLK7 act conf: proKLK7 activation, confirmation. actives 68% (n = 3,200). purified proKLK7, EDANS-DABCYL substrate fluorescence; scaled: vehicle 0, mature enzyme 100. AID 686949. activation, % at 7 µM. shares compounds with KLK7 zymogen act;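 active means activation, as change over the incubation, above the mean of all tested compounds plus 3 SD, cut at about 13% in these data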
EDANS-DABCYL int: fluorescence interference counter-screen for KLK7 activators; shares compounds with KLK7 zymogen act; activation, % at 7 µM; AID 686952; EDANS-DABCYL substrate fluorescence interference, no enzyme, 4 h; solvent 0%, active enzyme control 100%; actives 80% (n = 3,200);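 active means activation above the all-compound mean plus 3 SD, ignoring values outside control-based bounds, cut at about 4.8% in these data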;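 further: value is the 4 h activation minus the activation read at time zero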
K7 EDANS ctr: EDANS fluorescence interference in dose response, no enzyme; shares compounds with KLK7 zymogen act; EDANS-DABCYL peptide fluorescence interference; EC50, µM; actives 20% (n = 250);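 active means compounds that raise the fluorescence signal in this interference counterscreen, with EC50 at or below 10 µM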;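 further: intact quenched peptide substrate alone read at 355 nm excitation and 520 nm emission; signal is fluorescence gain from T0 to T4 after four hours at room temperature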
Numbers without * were called inactive; i = inactive; nt = not tested or not shown. Only some compounds are listed: those with a hit (about 3.4% of all), similar ones and a draw of the others.

SMILES | KLK7 zymogen act | ADAM10 inh | PLC-gamma1 inh | HGIII-sPLA2 inh | ADAM17 inh | PLC-beta3 inh | KLK7 act conf | EDANS-DABCYL int | others
CCOC(=O)c1[nH]c2ccc(C(=O)OC)cc2c1C(=O)OCC | -1 | -120 | -22 | -6 | -36 | -28 | nt | nt
CC(=O)N1CCN(c2ccc(NC(=S)NC(=O)c3ccc(C)c([N+](=O)[O-])c3)cc2)CC1 | 0 | 15 | 6 | 8 | 4 | -6 | nt | nt
COc1cc2sc(-c3ccc(S(C)(=O)=O)cc3)c(C(=O)NCc3ccc(C)o3)c2cc1OC | 14* | i | i | -3 | -186 | i | 23* | 31*
Cc1ccc(NC(=O)COc2ccccc2)cc1S(=O)(=O)N1CCCCCC1 | 1 | 12 | 1 | -23 | 5 | -5 | nt | nt
CCCCCn1c(N)c(C#N)c2nc3ccccc3nc21 | 22* | i | i | 10 | i | i | -60 | -56
O=C(Cc1cccc2ccccc12)NN1C(=O)CSC1=S | 1 | -1 | -10 | -9 | -3 | -6 | nt | nt
COc1ccccc1CNC(=O)CN1C(=O)c2cccc(N)c2C1=O | 50* | i | i | 8 | -214 | i | -1 | 44*
CC(C)=CCn1c2ccc(NC(=O)NCc3ccc(F)cc3)cc2c(=O)n1C | 18* | i | -421 | 3 | i | i | 3 | -1
Cn1ccc2c(-c3ccc(C(=O)O)cc3)cc3c(c21)C1CCC3O1 (stereo not drawn) | 79* | i | i | -10 | i | i | 66* | 70*
O=C(Nc1ccccc1)OC[C@@H]1CSCCS(=O)(=O)N1 | 0 | -17 | 0 | 5 | -8 | 0 | nt | nt
CN1C(=O)c2cccc(N(C)C)c2C1=O | 0 | -1 | -3 | 9 | -3 | 1 | nt | nt
Cc1nnsc1C(=O)NNC(=O)c1cccc2ccccc12 | -1 | -2 | 3 | 9 | -4 | -9 | nt | nt
CC(C)OCCOc1ccc2oc(-c3ccco3)cc(=O)c2c1 | 24* | i | i | -5 | -461 | i | 37* | -6 | K7 EDANS ctr=>69
CCOc1cc(C(=O)Nc2ccc(S(=O)(=O)N3CCCCC3)cc2)ccc1OCC(=O)N1CCOCC1 | 20* | 1 | -3 | -14 | -1 | -4 | 14* | 15*
Cc1cc(C)n2cc(CSc3ccccn3)nc2n1 | 1 | -64 | -17 | 3 | -17 | -19 | nt | nt
CC(C)NC(=O)c1cc2c(=O)n3ccccc3nc2s1 | 76* | i | i | 17 | i | i | 75* | 81*
COc1ccc(/C=N\NC(=S)SCN2C(=O)C3CCC(C)(C2=O)C3(C)C)cc1 (stereo not drawn) | 1 | 2 | -2 | 10 | 3 | -1 | nt | nt
CC(NC(=O)COc1ccc(N(C)S(=O)(=O)c2ccccc2)cc1)c1ccccc1 (stereo not drawn) | 0 | 8 | -1 | -4 | 4 | 0 | nt | nt
CCC[C@H]1[C@@H](NC(=O)c2ccc(Cl)c(C(F)(F)F)c2)CC[C@@]23CCCN2C(=O)CCC[C@@H]13 | nt | 1 | -1 | -7 | 0 | -1 | nt | nt
CC1(C)CC(=O)c2cc(OCC(=O)NCCCN3CCN(c4ccccc4F)CC3)ccc2O1 | 18* | -470 | -323 | -4 | -163 | i | 17* | 21*
NC(=O)c1nsc(C(=O)N(c2ccccc2)C(C(=O)NC2CCCCC2)c2ccc(O)cc2)c1N (stereo not drawn) | 13* | -127 | -43 | -16 | -29 | -65 | 5 | 31*
Cc1cccn2c(=O)c3cc(C(=O)NC4CCS(=O)(=O)C4)sc3nc12 (stereo not drawn) | 22* | i | -480 | 9 | i | i | 53* | 43* | K7 EDANS ctr=>70
O=C(NCC1CCCO1)c1cc(-c2ccco2)nc2ccccc12 (stereo not drawn) | 59* | -470 | -307 | 0 | -165 | -426 | 67* | 68*
O=C(NC1CCC(O)CC1)c1cc(-c2ccco2)nc2ccccc12 (stereo not drawn) | 28* | i | i | 2 | i | i | 13* | 11* | K7 EDANS ctr=>70
CCN1CCN(C(=O)c2cc(COc3ccc(C(C)=O)cc3OC)on2)CC1 | 0 | -7 | -2 | -4 | -3 | -5 | nt | nt
SMILES | KLK7 zymogen act | ADAM10 inh | PLC-gamma1 inh | HGIII-sPLA2 inh | ADAM17 inh | PLC-beta3 inh | KLK7 act conf | EDANS-DABCYL int | others
COc1cc2cc(Oc3ccc4ccc(=O)oc4c3)c(=O)oc2cc1OC1OC(COC(=O)CC(C)(O)CC(=O)O)C(O)C(O)C1O (stereo not drawn) | 21* | i | -200 | -3 | -156 | -262 | 34* | 31*
COC(=O)CSc1ccc(C#N)c(SCC(=O)OC)c1 | 17* | -75 | -20 | -7 | -27 | -25 | 27* | 27*
CC(=O)NC1C(OC(=O)/C=C/c2ccccc2)OC(COC(C)=O)C(OC(C)=O)C1OC(C)=O (stereo not drawn) | 0 | -4 | -1 | -2 | -3 | -9 | nt | nt
CC(C)C1CC(N(C)C)=CC(=S)N1 (stereo not drawn) | 0 | -68 | -72 | 4 | -24 | -96 | nt | nt
COC(=O)c1cccc(NC(=O)Nc2ccccc2OC)c1 | -1 | 8 | 0 | -5 | 0 | 3 | nt | nt
O=C(NC1CCCCCC1)c1cc2c(=O)n3ccccc3nc2s1 | 25* | i | i | 9 | i | i | 16* | 7.9* | K7 EDANS ctr=>70
COc1ccc(S(=O)(=O)NC(C)C(=O)Nc2ccccc2F)cc1 (stereo not drawn) | 1 | -2 | -1 | 1 | 0 | -1 | nt | nt
CC(C)(C)NC(=O)C(c1ccccc1)n1c(=O)c(-c2ccccc2)nc2ccccc21 (stereo not drawn) | 0 | -272 | -77 | 5 | -72 | -106 | nt | nt
CNc1cc(CSC)nc(SCc2ccc(Cl)cc2Cl)n1 | 0 | 12 | 2 | -5 | 5 | -3 | nt | nt
COC(=O)[C@]12C[C@H](CC(=O)NCc3ccc(C)o3)C(=O)N(Cc3cccc4ccccc34)C1=C[C@H](C1CCCC1)O[C@@H]2C | 0 | 19 | 1 | -13 | 6 | 0 | nt | nt
